Assay [1] is described as follows: NCI Yeast Anticancer Drug Screen. Data for the rad50 strain (AID 155).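 Also: 0% = growth of vehicle-only cultures of the same strain.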 The note with it: S. cerevisiae rad50 strain growth inhibition, active compounds read high; at 50.0 µM unless noted. In a few lines:
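Yeast carrying a defined DNA repair defect were exposed to test compounds, and growth was compared with vehicle-treated controls to give percent inhibition.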

Assay [2] is described as follows: NCI Yeast Anticancer Drug Screen. Data for the mec2-1 strain (AID 157). The following applies: S. cerevisiae mec2-1 strain, active compounds read high; at 50.0 µM unless noted. The method, boiled down:
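Readout is yeast growth inhibition, normalised to vehicle-treated controls, in the mec2-1 strain exposed to compound.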

Assay [3] is described as follows: NCI Yeast Anticancer Drug Screen. Data for the sgs1 mgt1 strain (AID 161).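 Also: 0% = growth of cultures given vehicle only.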 The following applies: S. cerevisiae sgs1 mgt1 strain, active compounds read high; at 50.0 µM unless noted. The method, boiled down:
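Yeast cells carrying a defined DNA-repair defect were exposed to test compounds. Growth inhibition was measured relative to vehicle-treated controls.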

The nature of assay [4]: NCI Yeast Anticancer Drug Screen. Data for the cln2 rad14 strain (AID 165).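 Also: 0% = growth equal to vehicle treated cultures.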 The following applies: S. cerevisiae cln2 rad14 strain, active compounds read high; at 50.0 µM unless noted. In a few lines:
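Relative to vehicle controls, growth inhibition of compound-treated cln2 rad14 yeast was recorded.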

Assay [5] can be described thus: NCI Yeast Anticancer Drug Screen. Data for the bub3 strain (AID 167). The following applies: S. cerevisiae bub3 mutant strain, active compounds read high; at 50.0 µM unless noted. In a few lines:
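Compounds were applied to a genetically altered yeast strain carrying a cell-cycle control defect. Growth inhibition was scored against vehicle-treated controls.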

Assay [6] is described as follows: NCI Yeast Anticancer Drug Screen. Data for the mlh1 rad18 strain (AID 175). The note with it: S. cerevisiae mlh1 rad18 strain growth inhibition, active compounds read high; at 50.0 µM unless noted. The method, boiled down: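 Test agents were incubated with a yeast strain of defined genotype (DNA damage repair defect). Inhibition of growth was derived by comparison with vehicle-exposed cultures.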

Molecules are shown by their SMILES. This is part of a sample that, as a whole, favours compounds with a hit. Of some 79,000 tested, about 15% had one in any assay. Unmarked numbers belong to inactive results. Activity calls are given as the source filed them. Rule as the data show it: active = growth inhibition above about 70%; inactive = the rest.

For 21 compounds, growth inhibition results are on record in PubChem BioAssay (NCI).

Consider `[S-]c1n[n+](-c2ccccc2)cs1`, for which the growth inhibition in assay [1] was 2.95%; in assay [2], 2.1%; in assay [3] it was 0.15%; in assay [4], -5.25%; in assay [5] it was -23%; in assay [6] it was 3.1%.
As to `Cc1ccc(/C=C2\CCCC\C2=N\O)cc1`, the growth inhibition was 5.15% in assay [1]; -7% in assay [2]; 2.3% in assay [3]; -10.2% in assay [4]; -22.6% in assay [5]; 2.15% in assay [6].
For the compound `CC1(C)SC=C2C1=CSC2(C)C`, the growth inhibition is 0.2% in assay [1]; 2.1% in assay [2]; -6.35% in assay [3]; -26.2% in assay [4]; 4.6% in assay [5]; -3.65% in assay [6].
Take `O=C1C(N2CCCCC2)=C(c2ccccc2)c2ccccc21`: the growth inhibition in assay [1] is 5.1%; in assay [2], 7.5%; in assay [3], -3.6%; in assay [4] it was -28.9%; in assay [5], 17.1%; in assay [6], -10.2%.
For `O=C1C=CC(=O)C(CNc2ccc(C(=O)OCc3ccccc3)cc2)=C1`, the growth inhibition in assay [1] was 23.6%; in assay [2], 8.75%; in assay [3], -28.9%; in assay [4], -30.6%; in assay [5], -42.9%; in assay [6], -3.1%.
As to `O=c1[nH]cnc2nc(N3CCOCC3)sc12`, the growth inhibition was -15.7% in assay [1]; -4.6% in assay [2]; -1.7% in assay [3]; -5.8% in assay [4]; -6.5% in assay [5]; -4.65% in assay [6].
In the case of `Cc1ccc(Cl)cc1NC(=O)c1ccccc1`, the growth inhibition in assay [1] was 3.45%; in assay [2] it was -1.25%; in assay [3] it was -8.5%; in assay [4] it was -28.9%; in assay [5], -18.1%; in assay [6], 14.8%.
Consider `FC(F)(F)c1cc(NC(=S)SCc2ccc3c(c2)OCO3)ccc1Cl`, for which the growth inhibition was 73.5% (active) in assay [1]; 63.9% in assay [2]; 73.3% (active) in assay [3]; 38.5% in assay [4]; 59.2% in assay [5]; 84% (active) in assay [6].
With `O=C(O)c1cc(C(=O)C(=O)c2cc(C(=O)O)c(O)c3ccccc23)c2ccccc2c1O`, the growth inhibition was -31.7% in assay [1]; -25.4% in assay [2]; -7.15% in assay [3]; -0.4% in assay [4]; -17.9% in assay [5]; -19.4% in assay [6].
Regarding `COc1cc(C(CC(=O)O)C(=O)O)c([N+](=O)[O-])cc1OC` (stereo unspecified), the growth inhibition is -23.2% in assay [1]; 1.1% in assay [2]; 2.2% in assay [3]; 0% in assay [4]; 24.5% in assay [5]; 7.4% in assay [6].
In the case of `COc1ccc(C(OC(=O)Oc2ccccc2)c2ccccc2)cc1` (stereo unspecified), the growth inhibition in assay [1] was -9.1%; in assay [2] it was 6.55%; in assay [3], -6.9%; in assay [4] it was -20.1%; in assay [5], -16.4%; in assay [6], 7%.
Turning to `O=c1/c(=C/c2ccccc2[N+](=O)[O-])sc2nc3ccccc3n12`, the growth inhibition was -16.6% in assay [1]; -21.4% in assay [2]; -25.9% in assay [3]; -12.7% in assay [4]; -21.9% in assay [5]; -47.2% in assay [6].
In the case of `N#Cc1c(-c2ccccc2)[nH]c2ccccc2c1=O`, the growth inhibition in assay [1] is 54.7%; in assay [2], 55.4%; in assay [3] it was 2.05%; in assay [4], 11.3%; in assay [5], -3.65%; in assay [6], -17.5%.
Take `[O-][N+](CCO)(CCO)c1ncnc2nc[nH]c12`: the growth inhibition in assay [1] was -2.35%; in assay [2] it was -12.7%; in assay [3] it was -0.45%; in assay [4] it was -8.9%; in assay [5] it was -63.7%; in assay [6], 18.4%.
As to `Nc1nc(N)c2ncn(Cc3ccccc3)c2n1`, the growth inhibition in assay [1] was -41.2%; in assay [2], -34.4%; in assay [3] it was -9.95%; in assay [4] it was -14.1%; in assay [5] it was -16.1%; in assay [6], -13.9%.
`CSc1nnc(CCC(=O)Nc2cc(Cl)ccc2Cl)o1`: the growth inhibition was 40.7% in assay [1]; 44.8% in assay [2]; 28.9% in assay [3]; 15.7% in assay [4]; 54.5% in assay [5]; 9.05% in assay [6].
For `CC(O)C1(O)CCCCC1` (stereo unspecified), the growth inhibition in assay [1] was -11.8%; in assay [2] it was -1.95%; in assay [3], -2.05%; in assay [4] it was -29.6%; in assay [5] it was -13.2%; in assay [6], -14.8%.
Consider `NC(=O)c1ccc[n+]([O-])c1`, for which the growth inhibition in assay [1] is 15.1%; in assay [2] it was -0.5%; in assay [3] it was 6.35%; in assay [4] it was 6.6%; in assay [5], 2.65%; in assay [6], -1.75%.
Regarding `CC(C)(C)C(=O)Oc1ccc([N+](=O)[O-])cc1`, the growth inhibition in assay [1] is 2.15%; in assay [2] it was -0.35%; in assay [3], -7.55%; in assay [4], -30.4%; in assay [5], -33.1%; in assay [6], 10.2%.
`CC(C)C1N(N2C(=O)CS(=O)(=O)C2C(C)C)C(=O)CS1(=O)=O` (stereo unspecified): the growth inhibition is 3.45% in assay [1]; -15.1% in assay [2]; -6.8% in assay [3]; 6.75% in assay [4]; -9.15% in assay [5]; 24.3% in assay [6].
Regarding `CNc1cc([N+](=O)[O-])ccc1Br`, the growth inhibition is 10.2% in assay [1]; 4.2% in assay [2]; -1.1% in assay [3]; -2.95% in assay [4]; 7.5% in assay [5]; -14.9% in assay [6].
